KLF5 inh: inhibitors of KLF5 expression. DLD-1 KLF5 promoter-luciferase reporter, luminescence. inhibition, % at 5 µM. actives 0.23% (n = 290,000). AID 1700;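 active means inhibition above a per-plate limit of that plate's mean compound inhibition plus 3 SD, cut at about 60% in these data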;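 further: 0% = DMSO wells and 100% = LY294002 at 200 µM; higher means less KLF5 promoter-driven luciferase light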
aSyn UTR inh: MLPCN primary screen, SNCA 5' untranslated region | alpha-synuclein 5'UTR reporter, inhibitor activity | inhibition, % (tested at 7.5 µM) | actives 0.82% (n = 300,000) | AID 1813; in the data active means inhibition above about 60%;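 further: H4 neuroglioblastoma cells stably carrying SNCA 5'UTR luciferase fusion; 0% = DMSO wells and 100% = positive control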
IEC-6 tox: IEC-6 cytotoxicity, counter-screen for KLF5 inhibitors | actives 0.78% (n = 290,000) | AID 1825 | luminescence viability | inhibition, % at 5 µM; in the data active means inhibition above about 22%;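 further: 0% = plate median of test compound wells and 100% = cytotoxic reference compound wells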
APP transl inh: APP translation inhibition; SH-SY5Y APP 5'UTR-luciferase reporter, luminescence; inhibition, % at 2 µM; actives 0.82% (n = 190,000);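 active means inhibition above a set limit, derived from the sample mean plus 3 SD, cut at about 45% in these data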
BaF3 tox: counter-screen for JAK2V617F inhibitors: parental Ba/F3 viability inhibitors; inhibition, % at 5.6 µM; CellTiter-Glo ATP luminescence; actives 1.1% (n = 220,000); AID 1486;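 active means inhibition above a per-campaign cutoff, the mean inhibition of all tested compounds plus 3 SD, cut at about 27% in these data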;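 further: 0% = DMSO wells and 100% = JAK Inhibitor I control wells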
Ba/F3 V617F tox: reduce viability of Ba/F3 cells dependent on JAK2V617F. Ba/F3 EpoR-JAK2V617F viability, ATP luminescence. inhibition, % at 5.6 µM. actives 1.1% (n = 220,000);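 active means inhibition above the campaign mean plus 3 SD over all tested compounds, cut at about 24% in these data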;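 further: cytokine-independent growth of Ba/F3 cells driven by EpoR plus mutant JAK2; 0% = DMSO-treated cells and 100% = JAK inhibitor I control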
An asterisk follows results filed as active; . = not tested or not shown. An excerpt weighted towards active compounds, which were near 2.1% of everything screened.

SMILES	KLF5 inh	aSyn UTR inh	IEC-6 tox	APP transl inh	BaF3 tox	Ba/F3 V617F tox
O=C(NCCC1CCCCN1S(=O)(=O)c1ccccc1)C(=O)NC1CC1 (configuration not stated)	.	-1	.	.	.	.
CSc1ncccc1C(=O)N1CCN(S(=O)(=O)c2cc(C)ccc2C)CC1	-9	15	0	.	.	.
CCc1ccc2c(c1)Sc1ccccc1CC2N1CCN(C)CC1 (configuration not stated)	.	-16	.	.	.	.
COc1ccc(C2CC(=O)C(C=NCCN3CCN(C(=S)Nc4ccccc4)CC3)=C(O)C2)cc1OC (configuration not stated)	-13	-4	-9	-5	5	0
Nn1c(SCC(=O)NNC(=O)c2ccccc2)nnc1-c1ccccc1F	.	-15	.	.	.	.
O=C(COC(=O)c1ccc2ncsc2c1)Nc1ncc(Cl)cc1Cl	-5	-8	3	-5	6	-2
O=C(OCCN1C(=O)c2cccc3c(N4CCOCC4)ccc(c23)C1=O)c1ccc(Cl)cc1Cl	-11	99*	-3	94*	0	-3
COc1ccc(C2=NN(C(=O)CSc3nc4ccccc4s3)C(c3ccc(OC)cc3)C2)cc1 (configuration not stated)	25	-22	6	8	5	-4
CCOC(=O)c1[nH]c(C)c(C(=O)N2CCN(c3ccccc3)CC2)c1C	-29	4	-1	20	6	8
Cc1nc(Cc2nnc(SCC(=O)Nc3c(C)cccc3C)o2)cs1	.	2	.	.	.	.
C/C(=N\N=C1\NC(=O)C(Cc2ccccc2)S1)c1ccccc1 (configuration not stated)	-19	2	2	4	6	0
FC(F)(F)c1nc2ccccc2n2c(-c3ccc(Cl)cc3)nnc12	-12	108*	0	-1	0	1
CCOc1cc(C)c(S(=O)(=O)Nc2ccc3cn[nH]c3c2)cc1C	5	-74	10	6	40*	5
CC(Oc1ccc(Cl)cc1Cl)c1nc(-c2ccc(NC(=O)c3cccnc3)cc2)no1 (configuration not stated)	-8	92*	-2	-6	2	2
Nc1nonc1C(=O)NCCNC(=O)c1ccc(Cl)c(Cl)c1	-6	7	5	.	.	.
CCOC(=O)c1c2ccccc2[n+]([O-])n1[C@@H](C)C(N)=O	.	1	.	.	.	.
COc1ccc(OCCOC(=O)CNS(=O)(=O)c2ccc(SC)c([N+](=O)[O-])c2)cc1	.	-1	.	.	.	.
CCN(CC)C1=CC(=[N+]2CCCC2)CC(C)(C)C1	-15	-4	6	-1	63*	74*
CC(C)C(=O)NC(c1cccc([N+](=O)[O-])c1)c1c(O)ccc2ccccc12 (configuration not stated)	-23	-4	0	-18	0	-5
CCOC(=O)N1CCN(C(=O)COC(=O)c2ccc(S(=O)(=O)N(CC)CC)cc2)CC1	.	-12	.	.	.	.
Cc1nc2ccccc2n1-c1nc(-c2ccco2)cc(C(F)(F)F)n1	-2	90*	-2	38	8	2
COC(=O)CCC(=O)c1ccc(OC)c(Cl)c1	.	-6	.	.	.	.
CSc1cccc(NC(=O)C2CCCN(c3ncnc4c3nc3n4CCCCC3)C2)c1 (configuration not stated)	-27	7	3	.	.	.
CC1Sc2n(c3ccccc3[n+]2C)N=C1c1ccccc1 (configuration not stated)	5	-63	21	19	74*	99*
O=S(=O)(NCC1(N2CCOCC2)CCCCC1)c1ccc(F)c(F)c1F	.	-18	.	.	.	.
SMILES	KLF5 inh	aSyn UTR inh	IEC-6 tox	APP transl inh	BaF3 tox	Ba/F3 V617F tox
Cc1ccccc1C(=O)NC(CC(C)C)C(=O)Nc1cccc(S(=O)(=O)N(C)C)c1 (configuration not stated)	-45	-7	1	-2	42*	11
Cc1ccc(C(=O)Nc2ccccc2N2CCCCC2)o1	-17	-4	0	.	.	.
CN1/C(=C\P(=O)(N(C)C)N(C)C)C(C)(C)c2ccccc21	-32	18	-5	-4	62*	61*
CC1CN(S(=O)(=O)c2ccc(C(=O)Nc3nnc(-c4ccccn4)o3)cc2)CC(C)O1 (configuration not stated)	-11	-11	-8	-17	-3	0
Cn1c(C(=O)N2CCCC(C(=O)O)C2)cc2sccc21 (configuration not stated)	-3	3	2	-11	95*	-3
CCCNC(=O)NS(=O)(=O)c1ccc(Cl)cc1	-13	-22	0	-14	5	-3
COc1ccc2c(O)c(-c3c(C)cc(C)cc3C)c(=O)[nH]c2c1	.	-9	.	.	.	.
COc1ccc2c(c1)c(CC(=O)Nc1nnc(C3CC3)s1)c(C)n2C(=O)c1ccc(Cl)cc1	-8	24	7	.	38*	17
CC1CCCCN1C(=O)CCn1c(=S)oc2ccccc21 (configuration not stated)	2	-9	-3	.	50*	16
Cc1cc(C(=O)CSc2nc3ccccc3c(=O)n2C)c(C)n1CC1CCCO1 (configuration not stated)	19	-1	9	17	69*	59*
CCOc1ccc(NC(=O)CN(C)C(=O)c2cc([N+](=O)[O-])ccc2N2CCOCC2)cc1OCC	.	8	.	.	.	.
Cc1nnc(-c2ccccc2)c(=O)n1/N=C/c1c(O)ccc2ccccc12	30	83*	-2	61*	6	2
Cc1ccc(CCNC(=O)C2CCN(S(=O)(=O)c3ccc4c(c3)NC(=O)CO4)CC2)cc1	-36	10	-1	.	.	.
O=C(/C=C/c1ccc([N+](=O)[O-])cc1)NNC(=O)C1CC1	-17	-6	1	-18	50*	44*
CC1(C)Cc2c(c(N3CCOCC3)nc3sc4c(NCc5ccccc5)nnnc4c23)CS1	-22	68*	-4	-16	4	-3
CCOC(=O)N1CCN(C(=O)c2ccc3c(c2)sc2nc(-c4ccccc4)cn23)CC1	-68	-109	11	-82	7	2
Cc1ccccc1C(=O)N/N=C/c1ccc([N+](=O)[O-])s1	-20	93*	2	43	5	2
Cc1ccc(NC(=O)Cn2cc([N+](=O)[O-])nc2C)cc1C	-49	19	-11	.	.	.
O=C(N=C1SC2CS(=O)(=O)CC2N1c1ccc(F)cc1)C1CC1 (configuration not stated)	-16	-20	-5	.	.	.
NC(=O)c1ccccc1NC(=O)CCc1ccccc1	-63	-113	-4	-4	0	-5
Nc1nc(C(=O)N2CCOCC2)nn1S(=O)(=O)c1ccc(Cl)cc1	-11	1	-2	4	13	7
COC(=O)c1ccc(NC(=O)CSc2nnc(COc3ccc4c(c3)CCCC4)o2)cc1	7	7	-6	-3	96*	-3
Cc1ccccc1CN1C(=O)c2ccccc2S1(=O)=O	-16	-18	-1	.	.	.
CCOc1ccc(N2C(=O)C(CC(=O)Nc3ccccc3)N(Cc3ccccn3)C2=S)cc1 (configuration not stated)	33	4	6	0	27*	7
N#Cc1cc(N)c(Nc2ccccc2)cc1C#N	17	33	16	-5	37*	15
O=C(Nc1nnc(C2CC2)o1)c1ccc(S(=O)(=O)N2CCCc3ccccc32)cc1	.	63*	.	-8	.	.
Cn1ccs/c1=N\C(=O)Nc1cccc(C(F)(F)F)c1	-74	-109	5	.	.	.

Source: PubChem BioAssay
